Inconclusive results are not listed. Active and inactive are the calls of the source. Rule for the calls: active = hit-call score of the fitted dose curve at least 0.9, where 1 is the maximum; inconclusive = response in the unintended direction; inactive = score below 0.9.
How the values were obtained:
[1] = TOX21_p53_BLA_p3_viability: Viability Assessment in the Tox21 HCT-116 p53 Agonism Beta-lactamase Assay, Phase 3 (AID 2283593);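 note: cells exposed to compound for 16 h before reading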
Procedure, shortened: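 Cellular ATP was quantified by CellTiter-Glo luminescence, read after 30 min at room temperature. Beforehand, HCT116 cells (4000/well) received compound 5 h post-seeding, 217-fold diluted from DMSO, then incubated 16 h at 37C.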

[2] = biological target: Cellular tumor antigen p53 (Homo sapiens) (UniProt P04637); experiment: TOX21_p53_BLA_p3_ratio: Tox21 HCT-116 p53 Agonism Beta-lactamase Assay, Ratio, Phase 3 (AID 2283596)
Chain of Cellular tumor antigen p53 (Homo sapiens) (P04637 whole entry, looked up): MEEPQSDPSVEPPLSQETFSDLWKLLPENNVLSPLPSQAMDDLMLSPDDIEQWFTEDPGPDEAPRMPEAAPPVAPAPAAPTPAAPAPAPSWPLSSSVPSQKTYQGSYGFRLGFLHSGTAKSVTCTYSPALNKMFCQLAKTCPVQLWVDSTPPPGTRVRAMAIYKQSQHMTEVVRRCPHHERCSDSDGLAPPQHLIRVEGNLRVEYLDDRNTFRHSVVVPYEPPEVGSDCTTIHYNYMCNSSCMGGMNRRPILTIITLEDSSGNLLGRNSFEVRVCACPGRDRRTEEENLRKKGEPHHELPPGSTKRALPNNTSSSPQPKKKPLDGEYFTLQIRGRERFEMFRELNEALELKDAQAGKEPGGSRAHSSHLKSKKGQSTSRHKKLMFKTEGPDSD
Procedure, shortened: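 HCT116 p53-bla cells (4000/well) given compound in DMSO (217-fold dilution) after 5 h, incubated 16 h at 37C. CCF4-AM substrate 2 h at room temperature; 460/530 nm emission ratio, gain fitted against DMSO.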

[3] = TOX21_p53_BLA_p4_viability: Viability Assessment in the Tox21 HCT-116 p53 Agonism Beta-lactamase Assay, Phase 4 (AID 2283597);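 note: hits lower the luminescence signal meaning cytotoxicity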
Procedure, shortened: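 HCT-116 p53-bla cells, 4000/well, dosed after 5 h attachment and incubated 16 h at 37 °C, 5% CO2. Viability from CellTiter-Glo ATP luminescence after 30 min at room temperature, taken after the beta-lactamase read; loss of signal indicates cytotoxicity.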

[4] = biological target: Cellular tumor antigen p53 (Homo sapiens) (UniProt P04637); experiment: TOX21_p53_BLA_p5_ratio: Tox21 HCT-116 p53 Agonism Beta-lactamase Assay, Ratio, Phase 5 (AID 2283599)
Procedure, shortened: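 Beta-lactamase reporter ratio (blue 460 nm over green 530 nm, 405 nm excitation) after 2 h CCF4-AM loading, in HCT-116 cells exposed 16 h at 37 C to compounds pinned at 217-fold dilution. Increases relative to DMSO baseline scored.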

[5] = TOX21_p53_BLA_p5_viability: Viability Assessment in the Tox21 HCT-116 p53 Agonism Beta-lactamase Assay, Phase 5 (AID 2283600)
Procedure, shortened: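 HCT-116 p53 beta-lactamase reporter cells, 4000/well, were exposed to compound (pin transfer, 217-fold dilution) for 16 hours at 37C. Cellular ATP was read by CellTiter-Glo luminescence after 30 min at room temperature.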

[6] = biological target: Cellular tumor antigen p53 (Homo sapiens) (UniProt P04637); experiment: TOX21_p53_BLA_p4_ratio: Tox21 HCT-116 p53 Agonism Beta-lactamase Assay, Ratio, Phase 4 (AID 2283601)
Procedure, shortened: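 Signal is the blue/green (460nm/530nm) ratio of cleaved versus uncleaved CCF4-AM substrate, read after 2 h substrate loading. Cells were HCT116 carrying the p53-responsive beta-lactamase reporter, dosed 16 h at 37C, 5% CO2; CellTiter-Glo measured in parallel.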

[7] = Tanguay_ZF_120hpf_MORT_legacy: (Legacy) Oregon State University Tanguay Lab 120 Hour Post-fertilization zebrafish Assay for Mortality (AID 2283633)
Procedure, shortened: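 Dechorionated Tropical 5D wild-type zebrafish embryos, one per well from 6 hpf, static exposure in 0.64% DMSO at 28C until 120 hpf. Mortality scored as binary by brightfield microscopy at 24 and 120 hpf.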

[8] = Tanguay_ZF_120hpf_YSE_legacy: (Legacy) Oregon State University Tanguay Lab 120 Hour Post-fertilization zebrafish Assay for Yolk Sac Edema (AID 2283634)
Procedure, shortened: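 Dechorionated Tropical 5D wild-type zebrafish embryos were exposed statically, one per well, from 6 to 120 hpf at 28C in 0.64% DMSO. Yolk sac edema was scored present/absent by brightfield at 120 hpf, and dead embryos were excluded.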

[9] = Tanguay_ZF_120hpf_AXIS_legacy: (Legacy) Oregon State University Tanguay Lab 120 Hour Post-fertilization zebrafish Assay for Body Axis Malformation (AID 2283635)
Procedure, shortened: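 Dechorionated wild-type Tropical 5D zebrafish embryos, one per well, statically exposed from 6 hpf to 120 hpf at 28C in 0.64% DMSO final. Body axis malformation scored present/absent by brightfield microscopy at 120 hpf; dead embryos excluded.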

[10] = Tanguay_ZF_120hpf_EYE_legacy: (Legacy) Oregon State University Tanguay Lab 120 Hour Post-fertilization zebrafish Assay for Eye Malformation (AID 2283636)
Procedure, shortened: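 Read-out is binary presence or absence of eye malformation, scored by brightfield microscopy at 120 hpf. Single larvae were exposed from 6 hpf in embryo medium containing 0.64% DMSO, with DMSO as baseline.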

[11] = Tanguay_ZF_120hpf_SNOU_legacy: (Legacy) Oregon State University Tanguay Lab 120 Hour Post-fertilization zebrafish Assay for Snout Malformation (AID 2283637)
Procedure, shortened: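 Snout malformation read as a yes/no call on brightfield images of 120 hpf larvae (Tropical 5D strain). Static exposure began at 6 hpf on dechorionated embryos in 0.64% DMSO, with gain of signal analysed versus DMSO controls.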

[12] = Tanguay_ZF_120hpf_JAW_legacy: (Legacy) Oregon State University Tanguay Lab 120 Hour Post-fertilization zebrafish Assay for Jaw Malformation (AID 2283638)
Procedure, shortened: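 Dechorionated Tropical 5D wild-type zebrafish embryos, one per well, exposed statically from 6 hpf to 120 hpf at 28C in 0.64% DMSO. Jaw malformation was scored by brightfield microscopy as present or absent. It was not scored in dead embryos.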

[13] = Tanguay_ZF_120hpf_OTIC_legacy: (Legacy) Oregon State University Tanguay Lab 120 Hour Post-fertilization zebrafish Assay for Otic Vesicle Malformation (AID 2283639)
Procedure, shortened: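 Embryos from 5D wild-type adults exposed in plates; DMSO 0.64% v/v final. Sealed, light-protected, 28C, static to 120 hpf. Otic vesicle malformation recorded as binary endpoint; gain-of-signal fitted vs DMSO.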

[14] = Tanguay_ZF_120hpf_PE_legacy: (Legacy) Oregon State University Tanguay Lab 120 Hour Post-fertilization zebrafish Assay for Pericardial Edema (AID 2283640)
Procedure, shortened: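 Tropical 5D wild-type zebrafish embryos were statically exposed until 120 hpf at 28C, with 0.64% DMSO final. Pericardial edema was scored by brightfield as present or absent; endpoints were not scored in dead embryos.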

[15] = Tanguay_ZF_120hpf_BRAI_legacy: (Legacy) Oregon State University Tanguay Lab 120 Hour Post-fertilization zebrafish Assay for Brain Malformation (AID 2283641)
Procedure, shortened: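 Tropical 5D wild-type zebrafish embryos exposed statically until 120 hpf at 28C, 0.64% DMSO final, sealed and dark. Brain malformation scored present/absent by brightfield at 120 hpf; dead embryos excluded. Trimethyltin chloride 5uM positive control.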

[16] = Tanguay_ZF_120hpf_SOMI_legacy: (Legacy) Oregon State University Tanguay Lab 120 Hour Post-fertilization zebrafish Assay for Somite Malformation (AID 2283647)
Procedure, shortened: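 Dechorionated Tropical 5D wild-type zebrafish embryos, one per well from 6 hpf, statically exposed at 28C to 120 hpf in 0.64% DMSO; somite malformation scored present/absent by brightfield; trimethyltin 5 uM positive control; dead embryos not scored.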

[17] = Tanguay_ZF_120hpf_PFIN_legacy: (Legacy) Oregon State University Tanguay Lab 120 Hour Post-fertilization zebrafish Assay for Pectoral Fin Malformation (AID 2283648);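 note: each larva judged yes or no for fin defect by brightfield with dead larvae skipped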
Procedure, shortened: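 5D WT zebrafish; pronase dechorionation 4 hpf; 1 embryo/well at 6 hpf; static exposure to 120 hpf, 28C, sealed, foil-covered; final DMSO 0.64% v/v; 5 uM trimethyltin chloride positive control; fin defect scored yes/no.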

[18] = Tanguay_ZF_120hpf_CFIN_legacy: (Legacy) Oregon State University Tanguay Lab 120 Hour Post-fertilization zebrafish Assay for Caudal Fin Malformation (AID 2283649)
Procedure, shortened: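 Dechorionated Tropical 5D wild-type embryos, one per well from 6 hpf, static exposure to 120 hpf at 28C in 0.64% DMSO. Caudal fin malformation scored by brightfield as present/absent; not scored in dead embryos.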

[19] = Tanguay_ZF_120hpf_PIG_legacy: (Legacy) Oregon State University Tanguay Lab 120 Hour Post-fertilization zebrafish Assay for Pigmentation Malformation (AID 2283650)
Procedure, shortened: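 Pronase dechorionation at 4 hpf; embryos plated at 6 hpf, one per well; static exposure, sealed and foil-covered, 28C, to 120 hpf; pigmentation read by brightfield, binary; DMSO 0.64% baseline, 5uM trimethyltin chloride positive control.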

[20] = Tanguay_ZF_120hpf_CIRC_legacy: (Legacy) Oregon State University Tanguay Lab 120 Hour Post-fertilization zebrafish Assay for Circulatory Malformation (AID 2283651)
Procedure, shortened: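 Read-out: presence or absence of circulatory malformation at 120 hpf, scored by brightfield microscopy, fitted in the gain-of-signal direction against DMSO baseline. Wild-type 5D larvae were exposed from 6 hpf after enzymatic chorion removal.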

Measured: AC50

O=S(=O)(O)c1ccc(N=Nc2c(O)ccc3ccccc23)cc1
active: [3] 44 µM
inactive: [1] | [2] | [4] | [5] | [6]

C=C[Si](OCCOC)(OCCOC)OCCOC
inactive: [1] | [2] | [3] | [4] | [5]

CCCCC1C(=O)N(c2ccccc2)N(c2ccccc2)C1=O
inactive: [1] | [2] | [3] | [4] | [5] | [6]

CC(=O)OC1CCCCC1C(C)(C)C (centres undefined)
inactive: [1] | [2] | [3] | [4] | [5] | [6]

C1CNCCN1
inactive: all assays above

CC(CCC(=O)O)(c1ccc(O)cc1)c1ccc(O)cc1
inactive: [1] | [2] | [3] | [4] | [5]

CCCCOCCOCCOC(C)=O
inactive: [1] | [2] | [3] | [4] | [5] | [6]

O=C(Oc1ccccc1)c1ccccc1C(=O)Oc1ccccc1
inactive: [1] | [2] | [3] | [4] | [6]

C=C(C)C1CC=C(C)CC1 (centres undefined)
inactive: [1] | [2] | [3] | [4] | [5] | [6]

CCCCCCCC(=O)OCC(COC(=O)CCCCCCC)OC(=O)CCCCCCC
inactive: [1] | [2] | [3] | [4] | [5] | [6]

Fc1ccc(Br)cc1
inactive: [1] | [2] | [3] | [4] | [6]

CCCCCCOc1ccc(N)cc1
inactive: [1] | [2] | [3] | [4] | [5] | [6]

COc1ccc(-c2coc3cc(O)cc(O)c3c2=O)cc1
inactive: [1] | [2] | [3] | [4] | [5] | [6]

CC(C)c1ccc(O)c(C(C)C)c1
active: [3] 44.7 µM | [6] 81 µM
inactive: [1] | [2] | [4] | [5]
